PubChem BioAssay AID1159580 (chemical genetic matrix, 2015)
The campaign covered roughly 5,500 compounds. About 2,000 (36%) were called active. Not shown: some 18% with an inconclusive outcome. Cut-off read from the data, not from the text of the source: active = normalized growth mostly below about 0.91 (no sharp cut-off); inconclusive = no clear call, values can overlap the other calls; inactive = mostly above about 0.92. The list shows a part of the results.

Test: chemical genetic growth profiling, strain panel (AID 1159580);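 note: tested at 20 µM; growth read once vehicle control cultures reached saturation at 30 °C; 1 = growth at the plate median or of vehicle wells; lower values mean less growth of the strain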
Details: growth OD

Measured: normalized growth

C[C@@H]1C(=O)O[C@H]2[C@H]1CC[C@@]1(C)C=CC(=O)[C@@]3(C)O[C@@]213
inactive: S. cerevisiae deletion strains, locus YKL009W, strain mrt4, active compounds read low 1.03 | S. cerevisiae deletion strains, locus YKL068W, active compounds read low 1.01 | S. cerevisiae deletion strains, locus YKL085W, strain MDH1 (second series), active compounds read low 1.01 | S. cerevisiae deletion strains, locus YKL085W, strain MDH1, active compounds read low 1.01 | S. cerevisiae deletion strains, locus YKL160W, strain elf1, active compounds read low 0.963 | S. cerevisiae deletion strains, locus YKL190W, strain CNB1, active compounds read low 1.01 | S. cerevisiae deletion strains, locus YKR001C, strain vps1, active compounds read low 1 | S. cerevisiae deletion strains, locus YKR026C, strain gcn3, active compounds read low 1.01 | S. cerevisiae deletion strains, locus YKR091W, strain srl3, active compounds read low 1 | S. cerevisiae deletion strains, locus YLL001W, strain dnm1, active compounds read low 1.02 | S. cerevisiae deletion strains, locus YLL026W, active compounds read low 1.01 | S. cerevisiae deletion strains, locus YLL041C, strain sdh2, active compounds read low 1.01 | S. cerevisiae deletion strains, locus YLR027C, strain aat2, active compounds read low 1.02 | S. cerevisiae deletion strains, locus YLR039C, strain RIC1, active compounds read low 0.994 | S. cerevisiae deletion strains, locus YLR058C, strain SHM2, active compounds read low 1.01 | S. cerevisiae deletion strains, locus YLR102C, strain apc9, active compounds read low 1.01 | S. cerevisiae deletion strains, locus YLR113W, strain HOG1, active compounds read low 1.03 | S. cerevisiae deletion strains, locus YLR221C, strain rsa3, active compounds read low 1.01 | S. cerevisiae deletion strains, locus YLR258W, strain gsy2, active compounds read low 1.03 | S. cerevisiae deletion strains, locus YLR262C, strain YPT6 (second series), active compounds read low 0.996 | S. cerevisiae deletion strains, locus YLR262C, strain YPT6, active compounds read low 0.997 | S. cerevisiae deletion strains, locus YLR268W, strain sec22, active compounds read low 1.04 | S. cerevisiae deletion strains, locus YLR320W, strain mms22, active compounds read low 1.03 | S. cerevisiae deletion strains, locus YLR330W, strain CHS5, active compounds read low 1.01 | S. cerevisiae deletion strains, locus YLR342W, strain FKS1 (second series), active compounds read low 1.01 | S. cerevisiae deletion strains, locus YLR342W, strain FKS1, active compounds read low 1.01 | S. cerevisiae deletion strains, locus YLR357W, strain rsc2, active compounds read low 1.02 | S. cerevisiae deletion strains, locus YLR370C, strain arc18, active compounds read low 1.02 | S. cerevisiae deletion strains, locus YLR371W, strain rom2, active compounds read low 1.03 | S. cerevisiae deletion strains, locus YLR384C, strain iki3, active compounds read low 1 | S. cerevisiae deletion strains, locus YLR418C, strain cdc73, active compounds read low 1.05 | S. cerevisiae deletion strains, locus YML016C, strain PPZ1, active compounds read low 1.01 | S. cerevisiae deletion strains, locus YML032C, strain rad52, active compounds read low 1.01 | S. cerevisiae deletion strains, locus YML120C, strain ndi1, active compounds read low 1.03 | S. cerevisiae deletion strains, locus YML124C, strain tub3, active compounds read low 1.02 | S. cerevisiae deletion strains, locus YMR058W, strain fet3, active compounds read low 1.03 | S. cerevisiae deletion strains, locus YMR078C, strain ctf18, active compounds read low 1.02 | S. cerevisiae deletion strains, locus YMR125W, strain sto1, active compounds read low 0.999 | S. cerevisiae deletion strains, locus YMR129W, active compounds read low 1.03 | S. cerevisiae deletion strains, locus YMR205C, strain PFK2, active compounds read low 1.02 | S. cerevisiae deletion strains, locus YMR223W, strain ubp8, active compounds read low 1.01 | S. cerevisiae deletion strains, locus YMR231W, strain pep5, active compounds read low 1.01 | S. cerevisiae deletion strains, locus YMR263W, strain SAP30, active compounds read low 1.02 | S. cerevisiae deletion strains, locus YMR307W, strain GAS1, active compounds read low 1 | S. cerevisiae deletion strains, locus YNL067W, strain RPL9B, active compounds read low 1.02 | S. cerevisiae deletion strains, locus YNL071W, strain lat1, active compounds read low 1 | S. cerevisiae deletion strains, locus YNL128W, strain TEP1, active compounds read low 1.03 | S. cerevisiae deletion strains, locus YNL153C, strain GIM3, active compounds read low 1.02 | S. cerevisiae deletion strains, locus YNL183C, strain NPR1, active compounds read low 0.974 | S. cerevisiae deletion strains, locus YNL209W, strain ssb2, active compounds read low 1.01 | S. cerevisiae deletion strains, locus YNL233W, strain BNI4, active compounds read low 1.03 | S. cerevisiae deletion strains, locus YNL248C, strain rpa49, active compounds read low 1.03 | S. cerevisiae deletion strains, locus YNL250W, strain rad50, active compounds read low 1.03 | S. cerevisiae deletion strains, locus YNL271C, strain bni1, active compounds read low 1.01 | S. cerevisiae deletion strains, locus YNL298W, strain CLA4, active compounds read low 1.01 | S. cerevisiae deletion strains, locus YNL307C, strain MCK1, active compounds read low 1.03 | S. cerevisiae deletion strains, locus YNL322C, strain KRE1 (second series), active compounds read low 1 | S. cerevisiae deletion strains, locus YNL322C, strain KRE1, active compounds read low 1.01 | S. cerevisiae deletion strains, locus YNR049C, strain mso1, active compounds read low 1.04 | S. cerevisiae deletion strains, locus YNR052C, strain pop2, active compounds read low 1.01 | S. cerevisiae deletion strains, locus YOL006C, strain TOP1, active compounds read low 1.04 | S. cerevisiae deletion strains, locus YOL012C, strain htz1 0.788 | S. cerevisiae deletion strains, locus YOL147C, strain pex11, active compounds read low 1.01 | S. cerevisiae deletion strains, locus YOR001W, strain rrp6, active compounds read low 1.05 | S. cerevisiae deletion strains, locus YOR061W, strain CKA2, active compounds read low 1.02 | S. cerevisiae deletion strains, locus YOR069W, strain VPS5, active compounds read low 1.01 | S. cerevisiae deletion strains, locus YOR070C, strain gyp1, active compounds read low 1.01 | S. cerevisiae deletion strains, locus YOR080W, strain dia2, active compounds read low 1 | S. cerevisiae deletion strains, locus YOR083W, strain WHI5, active compounds read low 1 | S. cerevisiae deletion strains, locus YOR106W, strain vam3, active compounds read low 0.999 | S. cerevisiae deletion strains, locus YOR136W, strain idh2, active compounds read low 1.02 | S. cerevisiae deletion strains, locus YOR144C, strain elg1, active compounds read low 1.02 | S. cerevisiae deletion strains, locus YOR184W, strain ser1, active compounds read low 1.03 | S. cerevisiae deletion strains, locus YOR231W, strain MKK1, active compounds read low 1.04 | S. cerevisiae deletion strains, locus YOR265W, strain rbl2, active compounds read low 1.03 | S. cerevisiae deletion strains, locus YOR270C, strain vph1, active compounds read low 1.1 | S. cerevisiae deletion strains, locus YOR290C, strain snf2, active compounds read low 1.02 | S. cerevisiae deletion strains, locus YOR316C, strain cot1, active compounds read low 1.02 | S. cerevisiae deletion strains, locus YPL051W, strain arl3, active compounds read low 1.02 | S. cerevisiae deletion strains, locus YPL055C, strain LGE1, active compounds read low 1.06 | S. cerevisiae deletion strains, locus YPL078C, strain atp4, active compounds read low 1.02 | S. cerevisiae deletion strains, locus YPL106C, strain sse1, active compounds read low 1.01 | S. cerevisiae deletion strains, locus YPL240C, strain hsp82, active compounds read low 1.01 | S. cerevisiae deletion strains, locus YPL241C, strain CIN2, active compounds read low 1 | S. cerevisiae deletion strains, locus YPL256C, strain CLN2, active compounds read low 1.03 | S. cerevisiae deletion strains, locus YPR119W, strain clb2, active compounds read low 1.01 | S. cerevisiae deletion strains, locus YPR141C, strain kar3, active compounds read low 1.02 | S. cerevisiae deletion strains, locus YPR163C, strain tif3, active compounds read low 1.02 | S. cerevisiae deletion strains, locus YPR167C, strain met16, active compounds read low 1.02 | S. cerevisiae deletion strains, strain wtn01, active compounds read low 1.03 | S. cerevisiae strains, strain wild type, active compounds read low 1.02
